Laboratory results published in PubChem BioAssay (NCATS).
Records with an inconclusive call do not appear. Calls of active or inactive are those of the source. Calls come from the whole dose curve.

experiment: A High-Content qHTS Against Drug Library for the Identification of Small Molecules that Inhibit DYT1 Early Onset Primary Dystonia-Associated Cell Pathology (AID 1645839); conditions: HEK293 Flp-In EGFP-delE TorsinA, punctate imaging, 48 h; series mostly up to 46.1 µM; % pathology change, negative = correction: at the top concentration
Text: Nicole Calakos M.D., Ph.D.
Duke University School of Medicine, Durham, NC
In DYT1 dystonia due to delGAG in the TOR1A gene, there is a robust and widely replicated finding of TorsinA protein mislocalization caused when the mutant protein is in excess of the wildtype protein (1-7). Stable HEK293 cell lines were created that replicate this phenomenon. Inducible expression of an EGFP-hu delE TorsinA encoding cDNA causes pronounced punctate cellular distribution. […] This phenotypic difference in EGFP-huTorsinA fusion protein distribution serves as an indicator of cell pathology. […] RNAi screen results with the assay were validated in DYT1 patient cell phenotypes, intersected with a known dystonia gene, and led to discovery of new human genetic dystonia associations.
The bioassay described herein is a high-content image screen with two readouts. The "%pathology" readout is the primary qHTS data channel, while the "cellcount" is the counterscreen qHTS channel. Desired active compounds are those that show inhibition in %pathology channel but no activity or minimal toxicity in cellcount readout.
1. Kustedjo, K., Bracey, M.H., and Cravatt, B.F. (2000). […] J. Biol. Chem. 275, 27933 - 27939.
2. Bragg, D.C., Kaufman, C.A., Kock, N., and Breakefield, X.O. (2004). Inhibition of N-linked glycosylation prevents inclusion formation by the dystonia-related mutant form of torsinA. Mol. Cell. Neurosci. 27, 417 - 426.
3. Gonzalez-Alegre, P., and Paulson, H.L. (2004). Aberrant Cellular Behavior of Mutant TorsinA Implicates Nuclear Envelope Dysfunction in DYT1 Dystonia. J. Neurosci. 24, 2593 - 2601.
4. Goodchild, R.E., and Dauer, W.T. (2004). Mislocalization to the nuclear envelope: an effect of the dystonia-causing torsinA mutation. Proc. Natl. Acad. Sci. U. S. A. 101, 847 - 852.
5. Kock, N., Allchorne, A.J., Sena-Esteves, M., Woolf, C.J., and Breakefield, X.O. (2006). RNAi blocks DYT1 mutant torsinA inclusions in neurons. Neurosci. Lett. 395, 201 - 205.
6. Hewett, J.W., Nery, F.C., Niland, B., Ge, P., Tan, P., Hadwiger, P., Tannous, B.A., Sah, D.W.Y., and Breakefield, X.O. (2008). siRNA knock-down of mutant torsinA restores processing through secretory pathway in DYT1 dystonia cells. Hum. Mol. Genet. 17, 1436 - 1445.
7. Calakos, N., Patel, V.D., Gottron, M., Wang, G., Tran-Viet, K.N., Brewington, D., Beyer, J.L., Steffens, D.C., Krishnan, R.R., and Zuchner, S. (2010). Functional evidence implicating a novel TOR1A mutation in idiopathic, late-onset focal dystonia. J. Med. Genet. 47, 646 - 650.
8. Rittiner* JE, Caffall* ZF, Hernandez-Martinez R, Sanderson SM, Pearson JL, Tsukayama KK, Liu AY, Xiao C, Tracy S, Shipman MK, Hickey P, Johnson J, Scott B, Stacy M, Saunders-Pullman R, Bressman S, Simonyan K, Sharma N, Ozelius LJ, Cirulli ET, Calakos N. Functional Genomic Analyses of Mendelian and Sporadic Disease Identify Impaired eIF2alpha Signaling as a Generalizable Mechanism for Dystonia. Neuron. 2016 Dec 21;92(6):1238-1251. doi: 10.1016/j.neuron.2016.11.012. Epub 2016 Dec 8. PMID: 27939583; PMCID: PMC5320521.
High-content, High-throughput Drug Screening Assay
The TorsinA mislocalization assay was modified from the previously published assay to accommodate compound testing in 1536 well format.1 Briefly, Flp-In T-REx 293 cells from Invitrogen in which a single copy of a cDNA is recombined into a specific genomic locus was used to create tetracycline-inducible expression of cDNA encoding either EGFP-hTOR1A (WT) or EGFP-delE hTOR1A (DYT1). WT and DYT1 cells were diluted to a concentration of 2 x 10^5 cells/mL in reduced serum media (DMEM High Glucose containing 1% tetracycline-tested FBS, 2 mM L-Glutamine, and 1% Penicillin/Streptomycin). 4 µl of WT cells and 4 µl of DTY1 cells were added to column 1 and columns 2-48, respectively, of a poly-D-lysine-coated, low base, black, clear bottom 1536 well plate (Corning, Corning, NY) using the BioRAPTR FRD Microfluidic Workstation (Beckman Coulter, Indianapolis, IN). The final cell number was 800 cells/well. […]
Potency is the fitted concentration of half-maximal effect.

Compound	% pathology change, negative = correction	Potency
CSCC[C@H](NC(=O)[C@H](Cc1c[nH]c2ccccc12)NC(=O)CCNC(=O)OC(C)(C)C)C(=O)N[C@@H](CC(=O)O)C(=O)N[C@@H](Cc1ccccc1)C(N)=O	-13.2% (inactive)	
O=C1CC2(CCCC2)CC(=O)N1	-2.56% (inactive)	
CCOC(=O)NNc1nncc2ccccc12	11.5% (inactive)	
CCCCCCn1c(=O)c2c(ncn2C)n(C)c1=O	2.92% (inactive)	
Cc1cccc(C)c1NC(=O)c1ccc(N)cc1	14.3% (inactive)	
CNC[C@H](O)[C@@H](O)[C@H](O)[C@H](O)CO	18.8% (inactive)	
O=C(NO)c1ccccc1	14.7% [at 91.7 µM] (inactive)	
Cc1cc(CCCOc2c(C)cc(-c3noc(C(F)(F)F)n3)cc2C)on1	-27% (inactive)	
CCCC(=O)OCOC(=O)C1=C(C)NC(C)=C(C(=O)OC)C1c1cccc(Cl)c1Cl (stereo not given)	0.527% (inactive)	
CNC(=O)c1c(I)c(NC(C)=O)c(I)c(C(=O)O)c1I	-1.61% (inactive)	
CC(CC(C#N)(c1ccccc1)C(C)C)N(C)C (stereo not given)	16.5% (inactive)	
CC(=O)OC[C@H]1O[C@@H](OC(C)=O)[C@H](OC(C)=O)[C@@H]1OC(C)=O	12.6% (inactive)	
O=C(O)c1ccccc1Nc1cc(Cl)ccc1C(=O)O	11.9% [at 19.1 µM] (inactive)	
Cc1ccccc1N1CCN(CCc2nnc3n2CCCC3)CC1	0.282% (inactive)	
COc1cc(OC)nc(O[C@H](C(=O)O)C(OC)(c2ccccc2)c2ccccc2)n1	-7.27% (inactive)	
N[C@@H](Cc1cc(I)c(O)c(I)c1)C(=O)O	11.1% (inactive)	
CC(COc1ccccc1)NN (stereo not given)	-11.7% (inactive)	
NCC(=O)O	4.66% [at 19.1 µM] (inactive)	
COC(=O)c1c(Cl)c(Cl)c(C(=O)OC)c(Cl)c1Cl	11.4% [at 91.7 µM] (inactive)	
CC(=O)N1CCN(c2ccc(O)cc2)CC1	-10.2% (inactive)	

Compound	% pathology change, negative = correction	Potency
CCOC(=O)C(=O)CCc1ccccc1	8.12% (inactive)	
OC[C@]1(O)OC[C@@H](O)[C@H](O)[C@@H]1O	-17.9% (inactive)	
Cc1sccc1Br	11.4% (inactive)	
CCC(C(=O)OCCN1CCOC(c2ccccc2)C1C)c1ccccc1 (stereo not given)	-2.88% (inactive)	
CCCCCC1Nc2cc(C(F)(F)F)c(S(N)(=O)=O)cc2S(=O)(=O)N1 (stereo not given)	-5.24% (inactive)	
CC(C)(C)C1CCC(CC2=C(O)c3ccccc3C(=O)C2=O)CC1 (stereo not given)	2.93% (inactive)	
CCN(CC)CC(=O)Oc1ccc(NC(C)=O)cc1	0.0712% (inactive)	
Nc1ccc(C(=O)OCC(O)CO)cc1 (stereo not given)	-6.96% (inactive)	
COCCc1ccc(OCC2CO2)cc1 (stereo not given)	2.23% (inactive)	
C[C@@H]1CCC[C@H](C)N1CCCC(O)(c1ccccc1)c1ccccn1 (stereo not given in full)	7.6% (inactive)	
C=C(C)C(=O)OCC(O)CO (stereo not given)	0.543% (inactive)	
COC(=O)c1cc(Cl)ccc1OC	20.1% (inactive)	
O=C(O)Cn1cnnn1	1.14% (inactive)	
CN(CC1(C)CCCO1)S(=O)(=O)c1ccc(Cl)c(S(N)(=O)=O)c1 (stereo not given)	5.95% (inactive)	
C[N+](C)(CCOc1ccccc1)Cc1cccs1	9.92% (inactive)	
CC(C)(C)c1ccc(O)c(O)c1		31.6 µM (active)
CCOc1ccccc1OCC1CNCCO1 (stereo not given)	-4% (inactive)	
CC(C)(c1ccc(O)cc1)c1ccc(O)cc1		31.6 µM (active)
C/C=C(/C(=C/C)c1ccc(OC(C)=O)cc1)c1ccc(OC(C)=O)cc1		8.91 µM (active)
O=C1CC(c2ccc(Cl)cc2)CC(=O)N1	2.05% (inactive)	
